Screening results from PubChem.
Most compounds without a hit are left out; they make up all but 2.5% or so of the library.
ULK1 inh = ULK1 kinase inhibitors, primary screen, biochemical, AlphaScreen; Serine/threonine-protein kinase ULK1 (Homo sapiens), O75385; AlphaScreen Atg13 phosphorylation by ULK1, luminescence; inhibition, % at 5.96 µM; actives 1.9% (n = 30,000); in the data active means inhibition above about 43%;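 further: 0% = median of compound wells and 100% = no enzyme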
ASK1 primary = ASK1 kinase inhibitors, primary screen, biochemical, AlphaScreen | Mitogen-activated protein kinase kinase kinase 5 (Homo sapiens), Q99683 | inhibition, % at 7.44 µM | AlphaScreen MKK6 phosphorylation by ASK1, luminescence | actives 0.99% (n = 22,000); in the data active means inhibition above about 35%;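 further: 0% = median of compound wells and 100% = no enzyme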
TruHits interf = AlphaScreen signal interference by compounds, dose response, artefact control for ASK1 inhibitor project, biochemical, TruHits beads; AID 1159604, 2016; signal interference counterscreen; shares compounds with ASK1 primary; IC50, µM; actives 20% (n = 220);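 active means IC50 of 10 µM or lower in the counterscreen; inactive means IC50 above 10 µM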;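 further: loss of AlphaScreen light from TruHits beads alone with no ASK1 enzyme present; potency of signal reduction so a low IC50 flags an assay artifact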
The depositor's hits bear a star; i = inactive; / = no result given.

SMILES | ULK1 inh | ASK1 primary | TruHits interf
Cc1cc(Nc2ccc3c(c2)OCO3)nc(Nc2ccc(N3CCOCC3)cc2)n1 | -18 | 73* | i
COc1nc(Nc2ccc(Oc3ccccc3)cc2)nc(-c2ccccc2)n1 | -25 | -13 | /
c1cc(-n2cnc3c(Nc4ccc(N5CCOCC5)cc4)nc(N4CCN(Cc5ccc6c(c5)OCO6)CC4)nc32)cs1 | 19 | 51* | i
COc1cc2nc(Nc3nccc4ccccc34)nc(Nc3ccc(N4CCOCC4)cc3)c2cc1OC | 10 | 36* | i
Cn1cc(-c2ccc3cnc(Nc4ccc(-n5cnc(N6CCCC(O)C6)n5)cc4)nc3c2)cn1 (centres undefined) | 79* | 6 | /
Oc1ccc(CCNc2nc(N3CCN(Cc4ccc5c(c4)OCO5)CC3)nc3c2ncn3-c2ccsc2)cc1 | 19 | 38* | i
CC(C)C[C@H](O)C(=O)N1CCC(Nc2ccc3[nH]ncc3c2)CC1 | 53* | -38 | /
c1ccc(CNc2cc(Nc3ccncc3)ncn2)cc1 | 20 | -16 | /
Cc1cnc(Nc2ccc(N3CCOCC3)cc2)nc1NCc1cccnc1 | 25 | 17 | /
COc1ccc(CCNc2nc(NC3CCN(Cc4ccccc4)CC3)nc3c2ncn3C2CCCCC2)cc1 | 10 | 43* | >23
CC(C)n1c(-c2ccc(C(=O)NC3CC3)cc2)nc2c(NCc3cccc(C(F)(F)F)c3)ncnc21 | -27 | -8 | /
CN(C)c1cccc(Nc2nccc(NCCc3ccc(O)cc3)n2)c1 | -9 | 27 | /
c1cc(-n2cnc3c(Nc4ccc5c(c4)OCO5)nc(Nc4ccc(N5CCOCC5)cc4)nc32)cs1 | 29 | 50* | i
c1cc(Nc2ccc3c(c2)OCO3)nc(Nc2ccc(N3CCOCC3)cc2)n1 | -4 | 48* | >20
COc1ccc(CCNc2ccnc(Nc3ccc(N4CCOCC4)cc3)n2)cc1 | 8 | 43* | i
Cc1nc(-c2ccc3cnc(Nc4ccc(-n5cnc(N6CCOCC6)n5)cc4)nc3c2)n[nH]1 | 19 | -21 | /
O=C(NC(=S)NNC(=O)c1ccccc1[N+](=O)[O-])c1ccc(Br)cc1 | 3 | / | /
COc1cc(Nc2nc(NCCN(C(C)C)C(C)C)c3[nH]cnc3n2)cc(OC)c1OC | 10 | 5 | /
Fc1cc(-c2ccnc(Nc3ccc(N4CCOCC4)cc3)n2)cc(N2CCOCC2)c1 | 5 | 33 | /
Cn1cc(-c2cccc3cnc(Nc4ccc(-n5cnc(N6CCOCC6)n5)cc4)nc23)cn1 | 15 | 17 | /
O=C(NCc1cccc(C(F)(F)F)c1)c1cnc(N2CCC(N3CCOCC3)CC2)s1 | 4 | -11 | /
Cc1cccc(Nc2ccc3c(cnn3-c3cccc(C(=O)NCCN4CCNCC4)c3)c2)c1Cl | -46 | 43* | >19
CCN(CC)C(=O)C1CCCN(c2nc(Nc3ccccc3)c3cc(OC)c(OC)cc3n2)C1 (centres undefined) | 23 | -25 | /
Cc1cnc(-c2csc3ccccc23)nc1Nc1ccc(N2CCOCC2)cc1 | -11 | 42* | >20
CC(=O)c1cccc(-c2nc(NCc3cccc(C(F)(F)F)c3)c3ncn(Cc4ccc(C(F)(F)F)cc4)c3n2)c1 | -12 | 5 | /
SMILES | ULK1 inh | ASK1 primary | TruHits interf
COc1cc2nc(Nc3cccc(N(C)C)c3)nc(NCc3cccc(C(F)(F)F)c3)c2cc1OC | -15 | 38* | i
Cc1ncn(-c2ccc(Nc3ncc4cccc(-c5ccn[nH]5)c4n3)cc2)n1 | 24 | 16 | /
CC(=O)Nc1ccc(Nc2cc(Nc3ccncc3)nc(N)n2)cc1 | 2 | -1 | /
CCCNC(=O)Cc1cn(-c2ccc(NC3CCN(Cc4ccccc4)CC3)nn2)c2ccccc12 | -2 | -4 | /
Cn1cc(-c2ccnc(NC(=O)Cc3ccc(F)cc3)c2)cn1 | 2 | -12 | /
c1cc(-c2cncc(N3CCOCC3)c2)nc(Nc2ccc3c(c2)OCCO3)n1 | 4 | 18 | /
Cc1ccc(C(=O)CC2SC(N)=NC2=O)cc1 (centres undefined) | 3 | / | /
CC(C)N(CCNC(=O)c1ccc2nc(NCc3ccc4c(c3)OCO4)sc2c1)C(C)C | -13 | 11 | /
CCCNc1nc(Nc2cc(OC)c(OC)c(OC)c2)nc2nc[nH]c12 | 59* | -41 | /
COc1ccc2c(c1)C[C@H](C(=O)Nc1ccc(-c3cn[nH]c3)cc1OCCN(C)C)CO2 | -4 | -6 | /
CN(C)c1cccc(Nc2nc(Nc3ccccc3)c3[nH]cnc3n2)c1 | 15 | 30 | /
O=C1CCCN1CCCNc1nc(NC2CC2)c2ncn(-c3ccccc3)c2n1 | 7 | 3 | /
O=C1OCCN1c1ccc(Nc2nccc(-c3cncc(N4CCOCC4)c3)n2)cc1 | 4 | 6 | /
O=C(NNC(=O)c1cccs1)c1ccccn1 | -7 | / | /
Cc1cc(NCCOc2ccccc2)nc(Nc2cccnc2)n1 | -15 | -7 | /
FC(F)(F)c1ccc(Cn2cnc3c(Nc4ccc(N5CCOCC5)cc4)nc(Nc4ccc(N5CCOCC5)cc4)nc32)cc1 | 1 | 22 | /
O=C(Nc1ccc(N2CCOCC2)cc1)c1cccc(Nc2ccncn2)n1 | 52* | -30 | /
CN1CC[C@@H](Oc2ccnc(C(=O)Nc3ccc4[nH]ncc4c3)c2)C1 | -4 | -7 | /
NC(=O)c1ccccc1Nc1nc(Nc2ccc(Cl)cc2)ncc1Cl | 20 | -39 | /
c1cc2c(cc1-c1cn[nH]c1)CC(c1nc3ccc(-c4cn[nH]c4)cc3[nH]1)CO2 (centres undefined) | -15 | 8 | /
CC(=O)N1CCN(CCNC(=O)c2cccc(-n3ncc4cc(Nc5cccc(C)c5Cl)ccc43)c2)CC1 | -32 | -16 | /
Cn1ccc2cc(-c3cc(Nc4ccc(N5CCOCC5)cc4)nc(N)n3)ccc21 | 26 | 46* | >20
CN(C)c1cccc(Nc2nc(NC3CCN(Cc4ccccc4)CC3)c3ncn(-c4ccccc4)c3n2)c1 | 10 | 10 | /
COc1cc(Nc2nc(C)cc(NCCOc3ccccc3)n2)cc(OC)c1OC | -27 | 2 | /
CC(C)n1c(Nc2cccc(N(C)C)c2)nc2c(NC3CCN(Cc4ccccc4)CC3)ncnc21 | 17 | 38* | >19
SMILES | ULK1 inh | ASK1 primary | TruHits interf
Cc1cnc(Nc2ccc(N3CCOCC3)cc2)nc1NCc1ccccc1 | 16 | 37* | >20
O=C(c1ccc(Nc2ccc3[nH]ncc3c2)nc1)N1CCOCC1 | -2 | -9 | /
c1cc(Nc2ccc3c(c2)OCO3)nc(N2CCN(Cc3ccc4c(c3)OCO4)CC2)n1 | -30 | 37* | >20
c1ccc(Nc2nc(NCCN3CCOCC3)c3ncn(-c4ccccc4)c3n2)cc1 | -2 | 14 | /
CC(C)n1c(N2CCCC2CO)nc2c(NCCN3CCOCC3)ncnc21 (centres undefined) | 11 | 6 | /
FC(F)(F)c1ccc(Cn2cnc3c(NCc4cccc(C(F)(F)F)c4)nc(Nc4ccc5ncccc5c4)nc32)cc1 | 0 | 40* | >20
O=C(C1CCN(Cc2ccccc2)CC1)N1CCN(c2ccccc2F)CC1 | -5 | / | /
